The list is not random: actives were taken first. Their share in the collection is about 3.4%.
FBW7 activator: human FBW7 E3 ligase activation, primary screen. Q969H0. normalized activity (activation), % at 26.1 µM. AlphaScreen FBW7–phospho-cyclin E peptide binding, activator screen. hit rate 0.13% among 650,000; in the data active = normalized activity above about 1.9%;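 note: purified mutant Fbw7 with reduced substrate affinity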
GPR151 ag: activators of human GPR151. PathHunter beta-arrestin GPR151 cells, luminescence. activation, % at 11.2 µM. hit rate 1% among 650,000; in the data active = activation above about 4.9%;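 note: 0% = median of compound wells and 100% = cells with positive control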
Target sequence (Q8TDV0 whole entry, looked up): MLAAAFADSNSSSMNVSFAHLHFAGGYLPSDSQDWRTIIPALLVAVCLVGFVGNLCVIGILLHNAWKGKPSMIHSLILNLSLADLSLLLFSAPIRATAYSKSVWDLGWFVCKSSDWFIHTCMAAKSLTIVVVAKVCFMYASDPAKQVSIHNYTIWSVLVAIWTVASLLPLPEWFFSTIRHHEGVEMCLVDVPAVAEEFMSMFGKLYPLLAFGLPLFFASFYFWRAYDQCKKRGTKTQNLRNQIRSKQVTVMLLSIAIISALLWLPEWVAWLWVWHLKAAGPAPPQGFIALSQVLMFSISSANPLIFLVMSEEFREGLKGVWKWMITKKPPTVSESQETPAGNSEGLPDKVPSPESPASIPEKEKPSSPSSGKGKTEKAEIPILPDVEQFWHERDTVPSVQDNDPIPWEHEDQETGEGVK
MITF inh: inhibitors of human MITF; AID 1259374; AlphaScreen MITF homodimerization, bead proximity signal; hit rate 0.91% among 650,000; O75030; inhibition, % at 2.6 µM; in the data active = inhibition above about 50%;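 note: 0% = vehicle wells with protein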
TEAD-YAP inh: TEAD-YAP interaction inhibition; HEK-TIYL cells, TEAD-Gal4/YAP UAS-luciferase luminescence; inhibition, % at 9.12 µM; hit rate 1.4% among 640,000; AID 1259422; in the data active = inhibition above about 32%;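 note: 0% = median of test compound wells and 100% = reference inhibitor wells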
Active calls of the source: *.

SMILES	FBW7 activator	GPR151 ag	MITF inh	TEAD-YAP inh
O=C(CCn1c(=O)[nH]c2ccsc2c1=O)NC1CCCc2ccccc21 (stereo not given)	0.0	-1.6	-0.5	-1.6
COCc1ccc(-c2ccc(OC3CCN(S(C)(=O)=O)CC3)cc2)cc1	0.0	2.1	0.9	8.6
Cn1c(-c2ccc(Br)cc2)cnc1NC(=O)c1ccccc1	-0.8	-1.0	6.0	-31.4
Cn1cnnc1Sc1ccc([N+](=O)[O-])c2cnccc12	-0.1	-0.2	-4.2	1.6
CCOc1ccc(Nc2c(-c3ccccc3)c(=O)c2=O)cc1	0.1	-2.1	19.9	59.6*
CN(C)CCCN(C(=O)/C=C\c1ccc([N+](=O)[O-])cc1)c1nc2c(F)cccc2s1	-0.1	-0.6	-20.3	76.3*
O=C(O)c1ccc(/C=N/NC(=O)c2cc(-c3cccs3)[nH]n2)cc1	0.3	1.3	10.6	-4.7
O=C(CSc1nc2ccccc2s1)NCCc1ccccc1	0.5	0.0	7.4	18.9
COc1cc(OC)cc(C(=O)Nc2cc(C(=O)N(C)Cc3ccccc3)ccc2N2CC3CC(C2)c2cccc(=O)n2C3)c1 (stereo not given)	0.0	-0.3	-4.3	-0.1
COC(=O)c1c(NC(=S)Nc2ccccc2)sc(Cc2ccccc2)c1C	0.1	0.7	6.5	-3.7
CCN(C(=O)CSc1nc2c(sc(=S)n2CC)c(=O)n1-c1ccccc1)c1cccc(C)c1	-0.1	-0.7	3.5	8.4
O=C(c1cc2ccccc2o1)c1coc2ccc(O)cc12	0.0	-8.3	-7.5	64.6*
Fc1ccccc1-c1cn2c3c(nnc2n1)CCCC3	-0.1	-0.7	-1.3	92.1*
COc1cccc(-c2cn3cc(-c4ccc(F)cc4)nc3n2C)c1	-0.1	0.6	0.9	70.4*
COc1cccc(/C=N/NC(=O)C(=O)Nc2ccccc2OC(F)(F)C(F)F)c1O	0.0	3.8	0.1	64.9*
COc1cccc(C=O)c1OC(=O)c1cccc(Cl)c1	11.9*	-0.9	13.1	-18.2
COc1cc(-c2nc3sc(C)c(C)c3c(=O)o2)cc(OC)c1OC	2.3*	0.0	-2.6	-3.8
Cc1ccc(NC(=O)CCCOc2cc(=O)n(C)c3ccccc23)c(Cl)c1	-0.2	0.3	3.8	-7.1
Cc1ccc(C(=O)Nc2ncc(C)s2)c(C)c1	0.2	-3.6	6.3	80.2*
COc1ccc(CN2C(=O)C(=O)c3cc(Br)ccc32)cc1	-0.4	0.8	1.6	63.6*
CC(=O)N(C1=C(N2CCOCC2)C(=O)c2ccccc2C1=O)c1ccccc1	-0.3	-2.5	11.8	64.3*
O=[N+]([O-])c1cccc(-c2nc3ccc(Br)cn3[n+]2[O-])c1	1.4	0.4	9.7	1.8
c1ccc(C2CCC(N3CCN(C4CCCC4)CC3)CC2)cc1 (stereo not given)	-0.1	-0.7	18.8	3.4
Cc1cc2occ(CC(N)=O)c2c(C)c1Cl	0.2	-1.7	11.2	-3.6
COc1cc2nc(NC(=O)C3CCCCC3)sc2cc1OC	-0.1	-0.6	6.8	-50.8
SMILES	FBW7 activator	GPR151 ag	MITF inh	TEAD-YAP inh
CNc1c2ccccc2nc2ccccc12	0.1	-0.4	-13.7	70.9*
COc1ccc(CCNc2cc(N3CCN(C(=O)c4ccc(Br)cc4)CC3)ccc2[N+](=O)[O-])cc1OC	0.0	-1.1	-6.8	-2.7
CCC(CC)C(=O)Nc1cccc(C(=O)Nc2ccc(S(=O)(=O)N3CCCC3)cc2)c1	0.1	-2.0	11.4	4.6
COc1ccc(-c2nc(NCc3nc4ccccc4[nH]3)c3ncn(-c4ccsc4)c3n2)cn1	0.8	-0.6	-0.1	78.1*
COc1cc(OC)cc(C(=O)NCc2ccc3[nH]c4c(c3c2)CCCC4)c1	-0.3	-0.2	1.2	4.9
C=CCN1C(=O)CC(C(=O)OC)C12CCN(CC(CC)CC)CC2 (stereo not given)	0.1	1.2	17.8	3.6
COc1cc(/C=N/NC(=O)c2n[nH]c3c2CCCC3)ccc1O	0.1	-1.2	10.3	36.0*
CN(Cc1ccccc1)S(=O)(=O)c1cc(C(=O)Nc2ccc(F)c(F)c2)ccc1F	0.0	4.4	-6.0	43.7*
Cc1cccc(Oc2nc3c(C)cccn3c(=O)c2/C=C(\C#N)C(=O)N2CCOCC2)c1	0.1	-0.1	16.5	35.6*
O=C(N/N=C/c1ccc2c3c(cccc13)CC2)C1COc2ccccc2O1 (stereo not given)	0.0	-1.1	-23.3	48.9*
COc1cc(C(=O)N2N=C(C)CC2(O)C(F)(F)F)cc(OC)c1OC (stereo not given)	-0.2	0.8	-2.5	59.8*
Cc1cc(OCC(O)CNC(C)C)ccc1C(C)C (stereo not given)	0.0	-0.2	-15.9	50.7*
COC(=O)c1cccc(OCC(O)Cn2c(C)nc3ccccc32)c1 (stereo not given)	0.0	1.2	4.9	39.1*
COc1cc(C(=O)Nc2ccccc2F)ccc1OCc1cccc(F)c1	-0.2	-1.3	4.2	-16.9
Cc1cc(C(=O)N/N=C2\CCCC(=O)C2)c2ccccc2n1	0.0	-0.3	-6.7	39.8*
CC1CCCN(Cc2nc3c(c(=O)n(C)c(=O)n3C)n2Cc2ccc(Cl)cc2)C1 (stereo not given)	0.0	-0.9	-3.5	-0.5
COc1ccc(-n2nc(C(=O)c3ccccc3)c(C(F)(F)F)cc2=O)cn1	-0.1	1.8	-2.0	49.1*
Fc1cc(-c2nc(Nc3ccc(-n4cnc(-c5ccccn5)c4)cc3)ncc2F)cc(N2CCOCC2)c1	-1.5	0.0	7.1	54.0*
CCCCNC(=O)c1cc(S(=O)(=O)N2CCOCC2)ccc1Sc1ccc(Br)cc1	0.1	-0.3	2.1	-0.4
CCN1C(=O)/C(=C\c2cc(C)n(-c3ccccc3C)c2C)C(C(=O)OC)=C1C	0.3	0.8	16.6	-13.7
COC(=O)C(NC(=O)CN1N=C(C(C)(C)C)Cn2c(cc3ccccc32)C1=O)C(C)C (stereo not given)	0.2	0.8	0.6	-10.1
CCC(=O)NC(c1ccccc1OC)c1cc([N+](=O)[O-])c2cccnc2c1O (stereo not given)	-0.8	0.7	97.6*	-11.6
COc1cccc(CN(CCN(C)C)C(=O)c2cnc3ccc(-c4cn[nH]c4)cn23)c1	0.1	0.6	0.9	45.4*
CCOc1ccccc1NC(=O)Cn1ccn(Cc2ccccc2OC)c(=O)c1=O	-0.4	-1.9	7.5	10.4
Cc1nc2c(c(C)nn2C(C)(C)C)c(C)c1CCC(=O)O	0.1	0.2	5.6	1.4
SMILES	FBW7 activator	GPR151 ag	MITF inh	TEAD-YAP inh
COc1ccc(NC(=S)NNc2ccc(C(=O)O)cc2)cc1	-0.3	-0.5	1.9	39.5*
NC1=NC(=O)/C(=C/c2cccc(OCc3ccccc3F)c2)S1	-0.2	2.0	10.4	-10.7
O=C(c1ccco1)N1N=C(c2ccccc2O)CC1c1ccc(F)cc1 (stereo not given)	0.1	-0.3	-9.7	2.5
CCCCC1CN(CC(=O)NCc2cn3cc(C)ccc3n2)Cc2ccccc2O1 (stereo not given)	-0.2	0.6	-5.3	-4.0
CC1CCCN(C(=O)/C=C/c2ccccc2Cl)C1 (stereo not given)	0.2	2.3	10.0	-55.3
Cc1cc(C(F)(F)F)nc(SCc2ccc(C(=O)O)o2)n1	0.1	-0.7	6.5	7.9
CN(C)CCN(C)C(=O)c1ccc(-c2ccccc2CO)nc1N(C)C	0.3	0.5	14.2	3.8
CCCC(=O)NC(c1cccc([N+](=O)[O-])c1)c1ccc2cccnc2c1O (stereo not given)	-2.0	1.0	30.5	66.0*
CC(C)(C)c1ccc(-c2nc(-c3ccc([N+](=O)[O-])cc3)no2)cc1	0.5	-0.4	-30.5	5.0
O=C(CSc1n[nH]c(-c2ccccc2Br)n1)N1CCc2ccccc21	-0.3	0.2	4.5	-4.9
COc1ccc(CNC2CCCCC2OC)cc1OC (stereo not given)	-0.2	-1.0	13.7	-6.0
O=C(N/N=C/c1ccccc1F)c1cc(O)c(O)c(O)c1	0.2	-0.8	55.5*	-12.8
CN1CCN(NC(=S)Nc2ccc(S(N)(=O)=O)cc2)CC1	-0.2	2.3	-17.5	3.6

Bioassay records (PubChem BioAssay)
